aSyn 5UTR act: Activators via SNCA 5'UTR binding, MLPCN | alpha-synuclein 5'UTR reporter, activators screen | activity score, % (tested at 7.5 µM), hits read low | 300,000 tested, 7.1% active | AID 1814; in the data active = activity score below about -60%
* marks the source's active call; other numbers are inactive results. The list is a sample of the results.

SMILES	aSyn 5UTR act
N#C/C(=C\c1cc([N+](=O)[O-])c(N2CCOCC2)cc1N1CCOCC1)c1nc2ccccc2[nH]1	-92.3*
NC(=NCCCCCCN=C(N)/N=C(\N)Nc1ccc(Cl)cc1)/N=C(\N)Nc1ccc(Cl)cc1	96.1
COc1cccc(NC(=O)c2nn(C)cc2Br)c1	-105.2*
COc1ccc(NC(=O)c2ccccn2)cc1OC	-88.0*
CC(=O)c1c(C)[nH]c(C(=O)Nc2ccccn2)c1C	-80.4*
CCOC(=O)c1cc(-c2ccc(OC)cc2)n[nH]1	-72.8*
CC(=O)Nc1ccccc1C(=O)C(=O)Nc1ccccc1	-96.3*
Oc1ccc(N=Nc2n[nH]c(-c3ccc(Cl)cc3)n2)cc1	-109.3*
CSCCC(=O)Nc1ccc(C(C)=O)cc1	-143.4*
N#CCSc1nc(-c2ccccc2)cs1	-75.4*
Cc1ccc(-c2csc(NC(=O)CSc3nc(C)cc(=O)[nH]3)n2)cc1	-114.7*
Cc1c(C(=O)Nc2ccc(N3CCOCC3)cc2)oc2ccccc12	-166.2*
COc1ccccc1C(=O)NN=C1CCN(Cc2ccccc2)CC1	-72.9*
CCCCNc1c(-c2ccc(SC3CCCCC3)cc2)nc2ccccn12	-83.0*
C/C(=N\Nc1ncc(Cl)cc1Cl)c1ccc2c(c1)OCO2	-78.7*
O=[N+]([O-])c1cc(C(F)(F)F)ccc1Sc1ccc2ccccc2n1	-75.3*
CCCC(=O)Nc1nnc(-c2ccc3c(c2)OCO3)s1	-141.4*
Cc1ccc2sc(N(CCCN(C)C)C(=O)c3ccc(S(=O)(=O)N(C)Cc4ccccc4)cc3)nc2c1C	-72.8*
O=C(N/N=C/c1cccs1)c1n[nH]c2c1CCC2	67.9
COc1ccc(-n2c(C)c(C)c3c(NCCCO)ncnc32)cc1	-80.6*
Cc1ccccc1NC(=O)n1ncc2cc(Cl)ccc21	-97.8*
NNC(=O)c1cc2cc3ccccc3nc2s1	-94.1*
C/C(=N\Nc1ncc(Cl)cc1Cl)c1ccc(OC(F)F)cc1	-62.0*
COC(=O)COc1ccc(Cl)cc1C1Nc2ccccc2C(=O)N1c1ccc(OC)cc1 (stereo not drawn)	-88.4*
N=C1C(c2nc3ccccc3s2)=C(O)CN1c1ccccc1	-119.9*
SMILES	aSyn 5UTR act
COc1ccc(NC(=O)c2cc3ccc(O)cc3o/c2=N\O)cc1	-155.0*
CC(C)COc1ccc(-c2nnc(-c3ccco3)o2)cc1	86.1
C/C(=N\NC(N)=S)C1=CCC2C3CC[C@H]4CC(O)CC[C@]4(C)C3CC[C@]12C (stereo partly drawn)	-94.6*
Fc1ccccc1CSc1nnc(-c2cccnc2)o1	-68.8*
O=S(=O)(Cc1noc(-c2ccccc2Cl)n1)c1ccccn1	-70.4*
COc1ccc(/C=C/C(=O)c2ccccn2)cc1	-97.7*
Oc1ccc(Nc2nc3ccccc3nc2Nc2ccc(O)cc2)cc1	108.4
CN1CCN(c2ccc(NC(=S)NC(=O)c3cccc4c(Cl)cccc34)cc2)CC1	-127.8*
Cc1ccc(NC(=O)NCc2ccc3c(c2)OCO3)cc1C	-79.0*
CCOc1ccc2oc(C(=O)NC(C)(C)CC)c(C)c2c1	-117.5*
CC(C)(C)c1ccc(C(=O)NCC(=O)OCC(=O)Nc2nc(-c3ccc(F)cc3)cs2)cc1	-174.9*
c1ccc(-c2noc(-c3ccc4ccccc4c3)n2)cc1	76.6
O=C(N/N=C/c1ccccc1)c1ccco1	-107.4*
COc1ccc(OC)c(CNc2ccc3c(c2)CCC3)c1	-117.6*
O=C(Nc1ccc2c(c1)OCCO2)N1CCOCC1	-79.7*
COc1ccc(-c2cc(=NC(CC(C)C)C(=O)O)c3cc(C)ccc3o2)cc1 (stereo not drawn)	-152.9*
Cc1cc(C(=O)Nc2ccc3c(c2)CCC3)ccc1[N+](=O)[O-]	-187.4*
Cc1ccsc1/C=N/NC(=S)NCCc1ccccc1	-108.0*
CCOc1ccc2oc(C(=O)Nc3ccc(N4CCOCC4)cc3)c(C)c2c1	-68.5*
CCOc1ccc2c(c1)OC(c1ccc(C)cc1)(C(F)(F)F)NC2=O (stereo not drawn)	95.8
CCOc1ccccc1NC(=O)Nc1ccc2c(c1)OCO2	-85.0*
CCOCCOC(=O)c1[nH]c2c(c1C)C(=O)CC(c1cccs1)C2 (stereo not drawn)	84.6
CC(C)Oc1cccc(-c2cc(C(=O)NC(=S)N(C)c3ccccc3C(=O)O)c3ccccc3n2)c1	-74.7*
CC(C)c1ccc(CNNC(=O)c2ccccc2)cc1	-104.6*
O=C(Nc1ccccc1)c1ccc(OC(=O)c2cc3ccccc3o2)cc1	-83.9*
SMILES	aSyn 5UTR act
CCN(CC)c1cc(C)c2cc(NC(=O)c3cccs3)ccc2n1	-64.5*
Cc1[nH]c2ccccc2c1C(=O)CSC(=S)N1CCCCC1	-159.4*
COc1ccc2nc(NC(=O)C3COc4ccccc4O3)sc2c1 (stereo not drawn)	-80.1*
CCn1c(SCC(=O)Nc2ccc(-c3nc4ccc(C)cc4s3)cc2)nnc1-c1ccccc1	-174.7*
CCCn1c(N)c(Sc2ccc(C)cc2)c(=O)n(CCC)c1=O	-78.7*
Oc1ccc(-c2nccc(-c3ccccn3)n2)cc1	-188.3*
O=c1oc2ccccc2cc1-c1csc(Nc2nc3ccc(F)cc3s2)n1	-114.8*
O=C(CCl)N1CCCC1c1ccc2c(c1)OCCO2 (stereo not drawn)	-151.8*
O=C1NC(=O)/C(=C/c2ccc(O)cc2)S1	-91.5*
COc1cccc(/C(C)=N/NC(=O)c2ccc(N(C)C)cc2)c1	-101.3*
Cc1ccccc1OCCOc1cccc(/C=N/NC(=O)Cc2nnc(N)s2)c1	-84.2*
N/C(=N\OCc1ccccc1)c1nonc1N	-97.8*
O=c1cc(-c2ccccc2)c2ccc(O)cc2o1	48.2
Cc1ccc(SCC(=O)Nc2cccc(C)c2)cc1	-134.7*
Cc1ccc(O)c(-c2cc(-c3cccc(Br)c3)n[nH]2)c1	-97.5*
Cn1nnnc1N=N/C(=N/Nc1ccccc1)c1ccccc1	103.6
Cc1ccnc(NC(=O)CCC(=O)c2cccs2)c1	84.0
O=C(COc1ccc2ccccc2c1Br)N1CCCC1	-90.5*
CCOC(=O)CC(=O)CSc1nc2c(cc1C#N)CCCCC2	-138.0*
FC(F)Oc1ccccc1/C=N/n1cnc2ccccc21	-191.1*
CCNC(=S)NNC(=O)c1cc(-c2cccc(C)c2)nc2ccccc12	-115.6*
Cc1ccc(-c2nc(N=Nc3ccc(O)cc3)n[nH]2)cc1	-182.1*
c1ccc(CCc2nc3ccccc3[nH]2)cc1	-120.2*
O=C1NC(=Nc2ccccc2)/C(=C/c2ccco2)S1	-64.7*
CC(C)SCCCCOc1ccc2ccccc2c1	-112.2*
SMILES	aSyn 5UTR act
CC(C)COc1ncnc2c1sc1nc3c(cc12)COC(C)(C)C3	-117.4*
Nc1ccc2nc(SCc3ccccc3F)sc2c1	-203.0*
CC1CCN(c2oc(-c3ccc(F)cc3)nc2C#N)CC1	-67.5*
CCN(CC)S(=O)(=O)c1ccc2nc(NC(=O)c3cccs3)sc2c1	-104.0*
CCCCCn1cnc2sc(CC)cc2c1=O	-168.8*
COC(=O)c1sccc1NC(=O)c1ccc(OC)cc1OC	-98.2*
CCOc1ccc(S(=O)(=O)N2c3ccccc3CC2C)cc1 (stereo not drawn)	92.6
COc1cccc(NC(=O)c2ccc(-c3ccccc3[N+](=O)[O-])o2)c1	-99.8*
Cn1ncc(Cl)c1C(=O)Nc1ccc2c(c1)CCC2	-138.1*
COc1cc2ccccc2cc1C(=O)Nc1ccccc1Cl	-138.7*
COCCCNC(=O)Cn1nnc(-c2ccc(NC(=O)c3ccccc3F)cc2)n1	-95.4*
COc1ccc(NC(=S)NC(=O)c2ccccc2)cn1	-137.8*
O=C(Nc1ccc(Cc2ccncc2)cc1)c1ccc([N+](=O)[O-])o1	-150.3*
O=C(N/N=C/c1ccccc1)c1[nH]ncc1Br	-118.2*
CCN1CCN(c2ncnc3c2cnn3-c2ccc(Cl)cc2)CC1	-63.3*
CCN(CC)c1ccc(-n2cc3c(=O)n(C)c(=O)n(C)c3c2)cc1	-118.1*
